Experimental data reported in PubChem BioAssay (NCI).
About 79,000 compounds went through this panel and 15% of them were active in at least one assay; those are over-represented in the sample as a whole. Calls of active or inactive are those of the source. Rule as the data show it: active = growth inhibition above about 70%; inactive = the rest.

Experiment: NCI Yeast Anticancer Drug Screen. Data for the rad50 strain (AID 155);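 also: 0% = growth of vehicle-only cultures of the same strain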
Conditions: S. cerevisiae rad50 strain growth inhibition; at 50.0 µM; stronger effect = higher value
Summary of the method: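 Yeast carrying a defined DNA repair defect were exposed to test compounds, and growth was compared with vehicle-treated controls to give percent inhibition.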
In the case of Cc1ccccc1C(=O)NNC(=O)c1ccc2ccccc2c1, the growth inhibition is reported as 7.3% (inactive). In the case of CCc1c(C)c2cc(N)ccc2[nH]c1=O, the growth inhibition is reported as -8.05% (inactive). In the case of Cc1ccccc1OCC1COCN(C(C)(C)CO)CO1 (stereo not given), the growth inhibition is reported as -11.1% (inactive). For CC(Br)C(=O)Nc1ccc(C(=O)O)c(O)c1 (stereo not given), the growth inhibition was 3.85% (inactive). For c1ccc(C(Sc2c[nH]c3ccccc23)(c2ccccc2)c2ccccc2)cc1 (tested in a mixture with another compound), the growth inhibition was -20.4% (inactive). With CN1CCC2(CC1)C(=O)N(Cc1ccccc1)C(=O)C2c1ccccc1 (stereo not given) the growth inhibition was -9.95% (inactive). With COC(=O)CC/C=N/NC(N)=O the growth inhibition was 10.2% (inactive). In the case of NNc1ccc([N+](=O)[O-])c2[nH][nH]c(=O)c12, the growth inhibition is reported as 8% (inactive). In the case of CC(=O)Oc1cc(OC(C)=O)c(OC(C)=O)c2c1CCCC2, the growth inhibition is reported as 6.45% (inactive). With CCOC(=O)C1=C(C)OC(C)(OC(C)=O)C1=O (stereo not given) the growth inhibition was 14.1% (inactive). For CN(CCO)CC(O)Cn1cnc2ncnc(N)c21 (stereo not given), the growth inhibition was 21.2% (inactive). With NC(=O)C1CC(O)CC(C(N)=O)O1 (stereo not given) the growth inhibition was -6.75% (inactive). With NC1=NN(S(=O)(=O)c2ccc(Cl)cc2)CC1 the growth inhibition was -14.7% (inactive). In the case of O=C(/C=C/CBr)NC(Cc1ccccc1)C(=O)O (stereo not given), the growth inhibition is reported as -1.45% (inactive). With CC1OC2=N[C@@H]1C(=O)N[C@@H](C(C)C)C1=N[C@H](C(=O)N[C@@H](C(C)C)C3=N[C@H](C(=O)N[C@@H](C(C)C)C4=N[C@H](C(=O)N[C@H]2C(C)C)C(C)O4)C(C)O3)C(C)O1 (stereo not given in full) the growth inhibition was 6.9% (inactive). In the case of c1ccc2c(C3=NCCO3)cccc2c1, the growth inhibition is reported as 11.7% (inactive). For CC(C)(C)C(=O)c1ccc(-c2ccccc2)cc1, the growth inhibition was 17.4% (inactive). With COC1C(C(=O)O)=CC=CC1OC(C)=O (stereo not given) the growth inhibition was 10.6% (inactive). For CCCC(O)CNCC1CCC2CCc3cccc1c32 (stereo not given), the growth inhibition was -2.9% (inactive). With CCCCn1cnc2c(SCc3ccc(Cl)cc3Cl)nc(N)nc21 the growth inhibition was 1.15% (inactive). For Cc1ccc2c(c1)SCc1c-2[nH]c2ccccc12, the growth inhibition was 93.2% (active). For COC(=O)c1cncn1C1CC1, the growth inhibition was 8.25% (inactive). With COC(=O)C1C(=O)C2OC1C1OC(C)(C)OC21 (stereo not given) the growth inhibition was 7.75% (inactive). For CC(C)(Oc1ccc(Cl)cc1)C(=O)NC1CC(C)(C)N(O)C(C)(C)C1, the growth inhibition was -0.4% (inactive). With COC1C(O)CC(OC2CC(OC3CC(O[C@@H]4C(=O)c5c(cc6cc(OC7CC(OC8CC(O)C(O)C(C)O8)C(O)C(C)O7)c(C)c(O)c6c5O)C[C@H]4[C@H](OC)C(=O)[C@@H](O)[C@@H](C)O)OC(C)C3O)OC(C)C2O)OC1C (stereo not given in full) the growth inhibition was 38.7% (inactive). In the case of O=CNCC1(c2ccccc2)CCN(Cc2ccccc2)CC1, the growth inhibition is reported as -2.4% (inactive). For O=C(NCCCl)NCC1CCCO1 (stereo not given), the growth inhibition was -9.35% (inactive). With O=C(O)c1ccc(F)cc1C(=O)O the growth inhibition was 5.5% (inactive). In the case of O=C1CCc2ccccc21, the growth inhibition is reported as -26.6% (inactive). With Nc1nc(N)c2nnsc2n1 the growth inhibition was 13.7% (inactive). With O=C(NNC(=S)Nc1ccc(S(=O)(=O)N2CCCCC2)cc1)c1ccncc1 the growth inhibition was 5.25% (inactive). With Cn1c(=O)oc2cc([N+](=O)[O-])c(Cl)cc21 the growth inhibition was -2.9% (inactive). For CCOC(=O)c1ccc(NC(=O)CNC2CCCCC2)cc1, the growth inhibition was -0.05% (inactive). In the case of Nc1ccc(N=Nc2ccccc2)c(N)c1, the growth inhibition is reported as 29.5% (inactive). With COc1ccc(C(SCC(N)C(=O)O)(c2ccccc2)c2ccccc2)cc1 (stereo not given) the growth inhibition was 32.8% (inactive). For O=C1C2C(C(=O)N1c1ccccc1)C1(Br)c3ccccc3C2(Br)C2C(=O)N(c3ccccc3)C(=O)C21 (stereo not given), the growth inhibition was -9.6% (inactive). With N#Cc1cccc(N2C(=O)c3ccc(C(=O)c4ccc5c(c4)C(=O)N(c4cccc(C#N)c4)C5=O)cc3C2=O)c1 the growth inhibition was -25.9% (inactive). For CCCCCCCCn1nnnc1N, the growth inhibition was -1.1% (inactive). With CC(C)CC(NS(=O)(=O)Cc1ccccc1)C(=O)NN (stereo not given) the growth inhibition was -26.9% (inactive). With CN1CCC/C1=N\c1ncn[nH]1 the growth inhibition was 3.3% (inactive).
